HepG2 viability: HepG2 cytotoxicity, counter-screen for TGF-b inhibitors; HepG2 CAGA-GFP viability, ATP luminescence, 18 h; Potency, µM (highest dose often 46.1 µM), actives largely listed as cytotoxic; 410,000 tested, 0.76% active; AID 588856
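CellTiter-Glo luminescence gave cytotoxicity after 18 hours at 37 degrees C. The cells were HepG2 CAGA-GFP in 1% FBS DMEM, stimulated with 500 pg/mL TGF-beta after compound addition. %Activity was normalised to no-cell wells (complete cell-killing) and DMSO (no toxicity), and curves were fitted and classified.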
TGFb SMAD3 inh: inhibitors of TGF-b signaling | HepG2 CAGA-GFP TGF-b/SMAD3 reporter, GFP fluorescence, 18 h; TGF-beta stimulated, 500 pg/mL final | Potency, µM (titrated, usually from 46.1 µM), most hits filed as inhibitors | 410,000 tested, 1.2% active | AID 588855; further: nearly all actives have a fitted effect of over 65% in size
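Cell-based qHTS in HEPG2 carrying a CAGA-GFP Smad reporter; compounds added before 500 pg/mL final TGF-beta, 18 h incubation at 37 degrees C, GFP fluorescence quantified per cell by imaging cytometry.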
HT1080 IDH1KD tx: toxicity to HT-1080 IDH1 knockdown cells (counter line). 360,000 tested, 2% active. Potency, µM (highest dose often 46.1 µM), most hits filed as cytotoxic. AID 686971. HT-1080 IDH1 knockdown viability, ATP luminescence, 48 h
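CellTiter-Glo luminescence after 48 h compound exposure at 37 degrees C of IDH1-knockdown HT-1080 cells in 5% FBS RPMI. %Activity scaled between DMSO wells and cell-free media wells, with curves fitted and assigned curve classes.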
TDP1 cell noCPT: qHTS for Inhibitors of human tyrosyl-DNA phosphodiesterase 1 (TDP1): qHTS in cells in absence of CPT; AID 686978, 2013; 420,000 tested, 15% active; Potency, µM (titrated, usually from 46.2 µM), usual class: inhibitors; DT40 Tdp1-/- hTDP1 cells, no CPT, ATP luminescence, 48 h; further: nearly all actives have a fitted effect of over 55% in size
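Camptothecin absent (DMSO only). Human TDP1-complemented DT40 knockout cells, 400 cells/well, 37 °C for minimum 48 hr; ATP measured via CellTiter-Glo, 30 min dark incubation, luminescence.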
HT1080NT lethal: kills 2HG-producing HT-1080-NT fibrosarcoma cells; HT-1080-NT fibrosarcoma viability, CellTiter-Glo ATP luminescence, 48 h; Potency, µM (highest dose often 46.1 µM), most hits filed as cytotoxic; 360,000 tested, 1.6% active; AID 686970;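 further: NT is the 2HG producing partner of a matched IDH1 knockdown line; nearly all actives have a fitted effect of over 55% in size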
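HT-1080-NT; 750 cells/well; 5% FBS RPMI; 48 h compound, 37 degrees C; CellTiter-Glo luminescence; curve fitting and curve-class assignment.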
DT40 TDP1 CPT: growth inhibition of DT40 Tdp1-/-;hTDP1 cells with camptothecin (screen for TDP1 inhibitors); 420,000 tested, 12% active; chicken DT40 Tdp1-/-;hTDP1 cells + 20 nM CPT, ATP luminescence, 48 h; Potency, µM (titrated, usually from 46.2 µM), hits mostly inhibitors; AID 686979; further: nearly all actives have a fitted effect of over 55% in size
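Chicken DT40 Tdp1-/- cells stably complemented with human TDP1 were seeded at 400 cells/well in medium containing 20 nM camptothecin, exposed to pin-transferred compounds, and grown at 37 °C for at least 48 hr. Viability was read as ATP luminescence.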
A number is an active result; . = inactive; ? = inconclusive; / = not tested or not shown; [ ] = remark or other dose. Sampled rows, rich in hits. Any-hit rate of the full collection: about 17%. The call rests on the fitted dose curve; in most records, active means well fitted curve in the direction sought with a large enough effect; inconclusive means small, poorly fitted or top-dose-only effect, or another doubt; inactive means no such curve, though single readings can be large; an effect the other way counts as inactive or inconclusive.

SMILES	HepG2 viability	TGFb SMAD3 inh	HT1080 IDH1KD tx	TDP1 cell noCPT	HT1080NT lethal	DT40 TDP1 CPT
FC(F)(F)c1nc(N2CCCC2)ncc1-c1nnnn1-c1ccc(Cl)cc1	.	?	?	18µM	.	21µM
CCOC(=O)/C=c1/s/c(=C/c2ccccc2OC)c(=O)n1CC(=O)N1CCOCC1	.	.	.	.	.	?
CCN(CC)c1nc(-c2ccccn2)nc(-c2ccccc2)c1C#N	.	?	.	3.3µM	.	18µM
Cc1cccnc1C(NC(=O)C1CCN(CCOc2ccc(F)cc2)CC1)c1ccc(Cl)cc1 (stereo not drawn)	11µM	?	16µM	16µM	?	?
COc1ccc(CNC(=O)c2ccc(CNS(=O)(=O)c3ccc(OC)cc3)cc2)cc1	.	.	/	.	/	.
Cc1ccc(N(C(=O)c2ccccn2)C2(C(=O)NC3CCCC3)CCCCC2)cc1	.	.	.	1.64µM	.	0.517µM
COc1cc(-c2nc3nc[nH]n3c2Nc2ccc(C(C)C)cc2)ccc1O	.	.	/	7.3µM	/	23µM
BrC(=C\c1ccccc1)/C=N/n1cnnc1	.	.	21µM	0.58µM	16µM	0.29µM
COc1ccc(-c2ccc(C(=O)NCc3ccc(N(C)C)cc3)c3occc23)c(C)c1	.	.	?	16.4µM	.	?
COC(=O)c1ccc(/C=C2/SC(=S)N(CCC(=O)N3CCOCC3)C2=O)cc1	.	.	.	18µM	.	16µM
O=C(NCc1cccs1)c1ccc(CSc2nc3cccnc3n2Cc2ccccc2)cc1	.	.	/	15µM	/	?
CCOc1cc(CNCCc2ccc(S(N)(=O)=O)cc2)ccc1OCC(=O)NC(C)(C)C	.	.	.	?	.	?
Cn1cc([C@@H]2C[C@H]3CN(Cc4cccc(Cl)c4)C(=O)[C@]34CCCN24)c(-c2ccccc2)n1	.	?	.	?	.	?
Cc1ccc(OCC(=O)N(C)CC(=O)Nc2cccc(F)c2)cc1	.	.	.	.	.	.
Nc1c(-c2nc(-c3ccccc3Cl)no2)nnn1-c1ccccc1F	.	.	/	.	/	.
Cc1ccc(NC(=O)c2sc3nc(-c4ccc(F)cc4)cn3c2C)c(C)c1	.	?	/	?	/	.
COc1ccccc1OCC(=O)NCc1ccco1	.	.	.	.	.	.
COc1cccc(NC(=O)C2CC2)c1	.	.	.	.	.	5.8µM
CN(C)c1nc(-c2ccccn2)nnc1-c1ccccc1	.	.	?	15µM	.	10µM
CC1CN(C(=O)CCC(=O)NCc2ccccc2Cl)c2ccccc2S1 (stereo not drawn)	.	.	.	.	.	.
CC(=O)N1CCc2c(sc3c2c(=O)n(CCc2ccccc2)c(=O)n3Cc2ccc(F)cc2)C1	.	11µM	/	8.2µM	/	18µM
C=CCN1C(=O)/C(=C/C=C2/N(CC)c3ccc(S(=O)(=O)N(C)C)cc3N2CC)SC1=S	.	.	.	?	.	?
CCCCN(CC)C(=O)CSc1nc2n[nH]c(C)c2c(=N)n1-c1ccc(CC)cc1	.	1.41µM	/	5.17µM	/	10.3µM
O=C(CN1C(=O)NC2(CCc3ccccc32)C1=O)c1ccc2c(c1)OCCO2 (stereo not drawn)	.	.	.	?	.	?
NC1=NCC2c3ccccc3Cc3ccccc3N12 (stereo not drawn)	/	/	/	24µM	/	?
c1ccc(OCCOCCN2CCOCC2)cc1	.	.	.[9.24 µM]	.	.	.
O=C(c1cnn(-c2nccc(-c3ccccc3F)n2)c1C1CC1)N1CCN(CCO)CC1	/	/	/	.	/	.[9.04 µM]
Cc1ccc(C(=O)Nc2cc(S(=O)(=O)N3CCOCC3)ccc2N2CCCC2)cc1	.	?	.	?	.	.
